# From PubChem BioAssay
# Tau fibril ThT: inhibitors of human tau fibril formation, thioflavin T binding; P10636; recombinant tau K18 P301L, heparin-induced fibrillization, ThT fluorescence; Potency, µM (titrated, usually from 57.4 µM), without a hit: top-dose activity, negative = inhibition, hits mostly inhibitors; 270,000 compounds, 2.1% hits; AID 1460; note: nearly all actives have a fitted effect of over 55% in size
# Target sequence (P10636 561-689 P618L limits assumed): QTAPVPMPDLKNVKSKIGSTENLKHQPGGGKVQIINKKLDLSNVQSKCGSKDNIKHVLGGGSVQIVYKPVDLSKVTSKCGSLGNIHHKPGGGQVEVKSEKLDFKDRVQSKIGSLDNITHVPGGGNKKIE
#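 ThT emission at 510 nm, taken 1 hr after adding 30 uM dye, quantifies aggregates formed when 20 uM heparin acts on human tau K18 P301L for 6 hr at 37 C.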
# VDR inh: vitamin D3 receptor (human) inhibition; P11473; VDR-SRC2-3 peptide fluorescence polarization, 2 h; Potency, µM, inactives show max response, negative = inhibition, hits mostly inhibitors; 400,000 compounds, 0.93% hits; AID 504847
# Target sequence (P11473 whole entry, looked up): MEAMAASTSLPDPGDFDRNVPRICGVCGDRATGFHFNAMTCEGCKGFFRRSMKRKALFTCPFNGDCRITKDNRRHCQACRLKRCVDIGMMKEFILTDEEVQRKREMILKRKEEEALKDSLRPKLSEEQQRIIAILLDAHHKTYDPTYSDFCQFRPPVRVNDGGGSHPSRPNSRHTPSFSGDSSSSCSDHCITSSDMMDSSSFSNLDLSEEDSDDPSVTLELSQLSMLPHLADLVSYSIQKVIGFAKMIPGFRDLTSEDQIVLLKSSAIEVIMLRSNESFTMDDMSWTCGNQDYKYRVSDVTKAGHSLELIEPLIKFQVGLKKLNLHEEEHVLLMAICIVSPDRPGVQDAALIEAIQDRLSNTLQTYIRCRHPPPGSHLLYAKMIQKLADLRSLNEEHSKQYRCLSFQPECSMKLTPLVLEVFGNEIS
#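 Reagent solutions, kept cold and dark, are dispensed first; compounds are then pinned in at 23 nl, plates briefly spun, and incubated 2 h at ambient temperature. Inhibition of VDR–SRC2-3 peptide binding is read by fluorescence polarization.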
# Tau fibril FP: inhibitors of human tau fibril formation. P10636. K18 P301L tau heparin fibrillization, Alexa594 FP, 6 h. Potency, µM (series often up to 57.7 µM), without a hit: at the highest dose activity, negative = inhibition, hits mostly inhibitors. 280,000 compounds, 0.39% hits. AID 1468; note: nearly all actives have a fitted effect of over 55% in size
#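 Compound effects on tau fibrillization are measured by Alexa 594 fluorescence polarization (ex 555, em 632 nm). K18 P301L tau is used at 15 uM with 0.24 uM labeled tracer, and 20 uM heparin induces aggregation over 6 hr at 37 C.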
# Sfp inh: inhibitors of Bacillus subtilis Sfp phosphopantetheinyl transferase | Q9F4F7 | Biochemical Sfp PPTase activity, qHTS | Potency, µM, for the others: largest response in the series, negative = inhibition, hits mostly inhibitors | 310,000 compounds, 3.5% hits;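 note: the enzyme is Sfp with the accession as filed and its product quenches rhodamine fluorescence; 0% = enzyme reaction without inhibitor and -100% = no enzyme wells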
#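 Sfp 15 nM + cpd, 15 min RT; start w/ rhodamine-CoA 5 uM, BHQ-2-YbbR 12.5 uM (final); 50 mM Hepes pH 7.6, 10 mM MgCl2, 0.01% NP-40, 0.01% BSA; read 525/598 nm at 0 and 30 min.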
# PLK1 PBD inh: blocks phosphopeptide binding to human PLK1 polo-box domain; P53350; Plk1 PBD binding of FITC phosphopeptide, fluorescence polarization; Potency, µM, for the others: max response, negative = inhibition, hits mostly inhibitors; 360,000 compounds, 2.8% hits; AID 720504; note: series mostly up to about 57 µM; nearly all actives have a fitted effect of over 65% in size
# Tau fluor counter: counter-screen for tau fibril formation inhibitors | tau K18 P301L (four-repeat tau fragment) Alexa594 fluorescence, heparin fibrillization | Potency, µM (doses to about 57.7 µM), inactives show at the top dose activity change, negative = decrease | 280,000 compounds, 0.93% hits | AID 1463; note: nearly all actives have a fitted effect of over 55% in size
#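 Human K18 P301L tau (15 uM unlabeled plus 0.24 uM Alexa 594-labeled, final) in 100 mM sodium acetate pH 7 was mixed with compound and 20 uM heparin and incubated 6 hr at 37 C.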
# * hit, by the source's call; ? = inconclusive; / = no result given; [ ] = remark or other dose. Only some compounds are listed: those with a hit (about 6% of all), similar ones and a draw of the others. Calls come from the whole dose curve; as a rule, active = well fitted curve in the direction sought with a large enough effect; inconclusive = small, poorly fitted or top-dose-only effect, or another doubt; inactive = no such curve, though single readings can be large; an effect the other way counts as inactive or inconclusive. Unless noted, % is set by controls: 0 for no effect and ±100 for the full control effect; potency is the fitted concentration of half-maximal effect.
SMILES,Tau fibril ThT,VDR inh,Tau fibril FP,Sfp inh,PLK1 PBD inh,Tau fluor counter
COC(=O)c1ccc(NC(=O)Nc2ccc(OC)c(OC)c2)cc1,?,-1%,16%,15%,-2%,?
CSc1ccc(CN2CCN(Cc3ccc([N+](=O)[O-])cc3)CC2)cc1,-18%,-15%,0%,-8%,6%,-21%
CCOc1ccccc1CNC(=O)Cn1nc(N2CCN(c3ccccc3)CC2)ccc1=O,-16%,-1%,2%,/,/,-13%
Cc1ccc(NC(=O)Cc2nnc(SCC(=O)NC3CCCC3)n2C)cc1C,/,1%,/,12%,1%,/
Cc1ccc(OCC(=O)Nc2nonc2-c2ccc(C)c(C)c2)cc1C,9%,19%,2%,/,/,6%
CC(=O)c1cccc(NC(=O)CN2CCN(Cc3ccccc3)CC2)c1,/,-23%,/,56µM*,-4%,/
Nc1nnc(SCC(=O)NC2CCCC2)s1,/,-1%,/,11%,5%,/
COc1ccccc1NS(=O)(=O)c1cccc(C(=O)NCC(c2cccs2)N2CCOCC2)c1 (stereo not drawn),/,1%,/,/,-4%,/
Cn1c(=O)c2cc(NC(=S)NC3CCCCC3)ccc2n1-c1ccccc1,/,/,/,/,-17%,/
NC(=O)CC1Nc2cccc3cccc(c23)NC1=O (stereo not drawn),-2%,-6%,16%,-8%,-12%,-3%
Cc1ccc2nc(-c3ccc(NC(=O)CCN4C(=O)c5ccccc5C4=O)cc3)sc2c1,-2%,-14%,3%,79µM*,-19%,-4%
C=CCOc1cccc(/C=C2\C(=O)N(Cc3ccc(C)cc3)C(C)=C2C(=O)OC)c1,?,?,-13%,11%,-10%,-17%
Cc1ccc(OCCOCCN2CCN(C)CC2)c([N+](=O)[O-])c1,-12%,-16%,-9%,79µM*,-8%,-11%
COc1ccc(S(=O)(=O)Nc2cccc3c2O[C@H](CN(C)S(=O)(=O)c2ccccc2)[C@@H](C)CN([C@H](C)CO)C3=O)cc1,/,-12%,/,/,-12%,/
Nc1nc(=O)n(C2CC(O)C(CO)O2)cc1Cl (stereo not drawn),/,/,/,/,2%,/
COc1ccccc1NC(=O)/C=C\c1ccco1,/,?,/,56µM*,?,/
COc1cccc(/C=N/NC(=O)Cn2cnc3c2c(=O)n(C)c(=O)n3C)c1,-4%,?,-13%,4%,24µM*,-9%
COc1ccc(S(=O)(=O)NC(=O)C2(C)CCN2C(=O)c2cccc(F)c2)cc1 (stereo not drawn),/,/,/,/,-2%,/
O=C(O)c1c(C(=O)N2N=C3/C(=C/c4ccccc4)CCCC3C2c2ccccc2)cccc1[N+](=O)[O-] (stereo not drawn),?,-8%,9%,-26%,?,-3%
CC(C)c1ccc(O)c(NC(=S)NC(=O)c2ccc3c(c2)OCO3)c1,/,-8%,/,-22%,-14%,/
Cc1nn(C(C)C(=O)NCCCN2CCCCCC2)c(=O)c2c1sc1ccccc12 (stereo not drawn),/,-20%,/,1%,27µM*,/
COC(=O)c1ccccc1-c1ccc(/C=C2\C(=O)N(c3ccccc3)N=C2c2ccccc2)o1,?,4%,-4%,-1%,?,?
CCOC(=O)C1CCCN(C(=O)CSc2ccc(NC(C)=O)cc2)C1 (stereo not drawn),-8%,-25%,-1%,6%,21µM*,-5%
COc1ccccc1CNc1ncccn1,/,-4%,/,79µM*,-16%,/
O=C(OCC(=O)c1ccccc1Br)c1ccccn1,-14%,-3%,-2%,56µM*,?,-1%
SMILES,Tau fibril ThT,VDR inh,Tau fibril FP,Sfp inh,PLK1 PBD inh,Tau fluor counter
C/C(=N\Nc1cccc2cccnc12)c1ccc[nH]1,4.5µM*,4%,14%,-14%,1%,?
CC12CCC(=O)C=C1CCC1C2C(O)CC2(C)C1CCC2(O)C(=O)COC(=O)COCC(=O)O (stereo not drawn),/,9%,/,/,-12%,/
C[C@@H]1[C@H](c2ccccc2)Oc2ccc(Cl)cc2S(=O)(=O)N1CC1CCCN1C(=O)OC(C)(C)C (stereo partly drawn),/,?,/,/,24µM*,/
CCCCCSc1nc2c(cnn2-c2ccccc2)c(=O)[nH]1,2%,-2%,2%,-5%,-6%,1%
O=C(Cc1cccc2ccccc12)N/N=C/c1ccc(Sc2cccc3cccnc23)o1,-17%,/,-14%,-5%,/,?
N#C/C(=N\Nc1ccc(Cl)cc1)C(=O)c1ccsc1,5µM*,-14%,3%,8%,-18%,?
COc1cccc(/C=C/C(=O)Nc2ccc3nc(N4CCN(C)CC4)cc(C)c3c2)c1OC,5µM*,19%,8%,/,/,8.9µM*[quencher]
CCc1cccc(C)c1NC(=O)C1CCN(S(=O)(=O)Cc2ccccc2)CC1,?,14%,2%,/,/,-9%
CN1CCN(C(CNC(=O)c2c(F)cccc2F)c2ccc3c(c2)OCO3)CC1 (stereo not drawn),6%,-14%,-2%,/,/,7%
CC(C)C(=O)NC(c1ccc([N+](=O)[O-])cc1)c1c(O)ccc2ccccc12 (stereo not drawn),20µM*,2%,?,5%,-1%,?
O=C(NCc1ccc(F)cc1)c1ccc(CS(=O)(=O)c2ccc(Cl)cc2)o1,8%,-3%,1%,/,/,-7%
O=C(CSc1ccc(-c2ccco2)nn1)N1CCCC1,?,-2%,-5%,50µM*,-5%,-14%
Cc1cccc(NC(=O)CN2C(=O)S/C(=C\c3ccc(O)c([N+](=O)[O-])c3)C2=O)c1,6.3µM*,-8%,1%,-8%,-27%,?
COc1ccc(N2CCN(c3ccnc4cc(Cl)ccc34)CC2)cc1,/,-8%,/,56µM*,-1%,/
Cc1cc(C)c(CSc2ncc(-c3ccc([N+](=O)[O-])cc3)[nH]2)c(C)c1,5µM*,-2%,-10%,26%,-7%,6.3µM*[quencher]
O=C1/C(=C/c2cccs2)N=C(c2cccs2)N1Nc1ccccc1,7.1µM*,-10%,-14%,4%,-23%,?
Nc1nnc(SC2CCCC2)s1,4%,?,14%,11%,27µM*,9%
CCCOC(=O)c1ccc(Oc2cn[nH]c2-c2ccc(O)cc2O)cc1,?,1%,?,11%,4%,5µM*[quencher]
O=C(/C=C/c1ccccc1)OCCCCN=C1NS(=O)(=O)c2ccccc21,0%,-1%,-10%,5%,27µM*,-19%
O=C(CC1CC2CCC1C2)N1CCN(S(=O)(=O)c2ccc(F)cc2)CC1 (stereo not drawn),/,/,/,/,1%,/
Cc1cccc(NC(=O)Cn2c(=O)n(Cc3ccccc3)c(=O)c3sc4ccccc4c32)c1,10%,-8%,?,/,/,-29%
COC(=O)c1ccccc1NC(=O)CCS(=O)(=O)c1nc(-c2ccc3c(c2)OCO3)cc(C(F)(F)F)n1,-10%,?,-2%,/,/,-9%
C/C(CC(=O)Nc1ccc(Cl)cc1C(F)(F)F)=N\NC(N)=S,-6%,-10%,2%,45µM*,-13%,-4%
